ChEMBL document CHEMBL1201862, “PubChem BioAssay data set” (2004)
Screen size: about 400,000 compounds; about 2,100 (0.53%) were called active. Inconclusive results (about 14%) are left out. This is one part of a sample in which actives are shown more often than they occur. The rule behind the calls is not given here.

Target: Ataxin-2 (Homo sapiens) (UniProt Q99700)
Experiment: qHTS for Inhibitors of ATXN expression.
Format: functional

Ataxin-2 (Homo sapiens), sequence (Q99700 whole entry): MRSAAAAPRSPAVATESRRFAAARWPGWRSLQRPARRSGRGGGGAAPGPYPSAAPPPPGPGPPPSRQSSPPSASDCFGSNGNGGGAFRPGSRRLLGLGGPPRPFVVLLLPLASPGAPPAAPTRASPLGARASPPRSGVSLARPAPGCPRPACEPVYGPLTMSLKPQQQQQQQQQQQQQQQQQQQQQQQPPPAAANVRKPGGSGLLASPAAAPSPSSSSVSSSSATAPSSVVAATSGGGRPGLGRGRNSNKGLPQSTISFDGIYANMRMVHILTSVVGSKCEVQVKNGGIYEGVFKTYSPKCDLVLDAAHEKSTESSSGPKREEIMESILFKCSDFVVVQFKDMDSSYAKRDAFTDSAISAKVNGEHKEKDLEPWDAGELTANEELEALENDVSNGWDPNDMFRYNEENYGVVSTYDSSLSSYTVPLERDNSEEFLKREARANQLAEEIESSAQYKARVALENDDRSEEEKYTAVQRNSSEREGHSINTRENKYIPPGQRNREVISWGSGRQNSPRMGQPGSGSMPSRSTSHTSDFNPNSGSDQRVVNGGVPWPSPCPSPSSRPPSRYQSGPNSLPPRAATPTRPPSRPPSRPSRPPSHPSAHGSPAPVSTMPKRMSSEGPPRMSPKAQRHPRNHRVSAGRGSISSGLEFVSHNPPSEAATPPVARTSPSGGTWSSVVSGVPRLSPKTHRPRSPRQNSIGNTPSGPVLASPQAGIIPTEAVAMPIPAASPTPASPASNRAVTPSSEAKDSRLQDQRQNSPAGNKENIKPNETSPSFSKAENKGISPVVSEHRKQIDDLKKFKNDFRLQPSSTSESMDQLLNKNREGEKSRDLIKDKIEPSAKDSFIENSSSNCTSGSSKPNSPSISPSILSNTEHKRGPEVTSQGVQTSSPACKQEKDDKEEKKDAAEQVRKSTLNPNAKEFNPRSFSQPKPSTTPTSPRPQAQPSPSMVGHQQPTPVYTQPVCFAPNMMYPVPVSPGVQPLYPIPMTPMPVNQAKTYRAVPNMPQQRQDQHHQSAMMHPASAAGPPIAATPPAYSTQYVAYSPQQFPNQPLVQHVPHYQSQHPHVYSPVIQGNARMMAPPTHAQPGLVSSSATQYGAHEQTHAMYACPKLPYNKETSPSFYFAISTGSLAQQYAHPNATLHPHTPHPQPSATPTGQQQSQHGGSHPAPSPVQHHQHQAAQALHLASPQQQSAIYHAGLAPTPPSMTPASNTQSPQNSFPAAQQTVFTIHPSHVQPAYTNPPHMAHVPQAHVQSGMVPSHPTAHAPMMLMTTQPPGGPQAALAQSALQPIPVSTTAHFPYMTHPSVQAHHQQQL

Structure (SMILES)	Potency
NC(COCc1ccccc1)c1csc(NC(=O)Nc2cccc(Cl)c2)n1 (centres undefined)	25.1 µM (active)
Cc1cc2c(cc1C)NC(CC(=O)Nc1ccccc1SC(F)(F)F)C(=O)N2 (centres undefined)	inactive
CCCCC[C@H](C)N1C[C@H](COCc2ccccc2)Oc2cc(N3CCC[C@H]3CO)ccc2S1(=O)=O	28.2 µM (active)
Fc1ccc(N2CCN(C(S)=NCc3ccco3)CC2)cc1	inactive
O=C1/C(=C/NCc2ccccn2)c2ccccc2C(=O)N1c1ccccc1	inactive
O=C1c2sccc2-c2cccc3cccc1c23	inactive
CCOc1ccccc1N(CC(=O)Nc1ccccc1Br)S(=O)(=O)c1ccccc1	inactive
O=C(Cc1csc(Nc2nc(S)nc3ccccc23)n1)NCCCN1CCN(c2ccccc2F)CC1	inactive
COc1cccc2sc3cc(NCCCN4CCOCC4)ccc3c(=O)c12	inactive
N=c1oc2cc(O)ccc2cc1C(=O)Nc1ccc(Br)cc1	inactive
c1ccc(CN2CCN(Cc3nnc(-c4ccccc4)o3)CC2)cc1	inactive
COc1ccc2nc(-c3ccccc3)cc(C(=O)N3CCC3)c2c1	inactive
Cc1ccc(-c2noc(CN(C(=O)c3ccc4c(c3)OCO4)C(C)C)n2)cc1	inactive
COc1ccc(-c2c(C#N)c(N)nc3c2CCC3)cc1	inactive
CCOC(=O)c1c(SCC(=O)Nc2nccs2)nc(C)c(C)c1C	inactive
CCOc1cc(Br)c(C(C)NC(=O)c2cccnc2)cc1OCC (centres undefined)	inactive
N=C1c2c(cc(O)n3c2nc2ccccc23)CN1CCN1CCOCC1	inactive
COc1cccc(-c2[nH]c(C(=O)NCC3CCCO3)cc3c4ccccc4nc2-3)c1 (centres undefined)	17.8 µM (active)
CCc1nc2c(OCCC3CCCCC3)cccn2c1N(C)C(=O)C1CC1	35.5 µM (active)
O=C(NCc1ccc(Cl)c(Cl)c1)C1CCCC1	inactive
Cc1ccc(S(=O)(=O)N2CCN(C(=O)COC(=O)Cc3ccc(Cl)cc3)CC2)c(C)c1	inactive
COCCCNC(=O)c1c(N)n(-c2cccc(S(N)(=O)=O)c2)c2nc3ccccc3nc12	inactive

Structure (SMILES)	Potency
O=C(NC1CC1)c1cccc2c1C(=O)c1ccc(N3CCC(Cc4ccccc4)CC3)cc1S2(=O)=O	inactive
Cc1ccc(S(=O)(=O)Nc2cccc(N(C)S(C)(=O)=O)c2)cc1[N+](=O)[O-]	inactive
CCN(CC)c1ccc2cc(C#N)c(=O)oc2c1	inactive
Cc1ccc(C(=O)c2oc3ccccc3c2NC(=O)c2cc(-c3ccccc3O)[nH]n2)cc1	inactive
CN(C)c1ccc(/C=C/c2nc3ccccc3s2)cc1	inactive
O=C(Nc1ccccc1)c1nsnc1C(=O)Nc1ccccc1	inactive
Cc1cc(C)cc(NC(=O)c2sc3nc(C)cc(C)c3c2N)c1	inactive
COc1ccc(C2=NN(C(=O)COC(=O)c3ccc(S(C)(=O)=O)c([N+](=O)[O-])c3)C(c3ccco3)C2)cc1 (centres undefined)	23.8 µM (active)
CCOCCC(=O)Nc1nnc(CCc2ccccc2)s1	inactive
CC(C)c1ccc(-n2nc3ccc(N)cc3n2)cc1	inactive
COc1ccc(C2=NN3C(C2)c2ccccc2OC3c2cccs2)cc1 (centres undefined)	inactive
COc1ccc(CN([C@H](CO)CC(C)C)S(=O)(=O)N(Cc2ccccc2)[C@H](CO)CC(C)C)cc1	39.8 µM (active)
O=C(CN(C(=O)CCC(=O)Nc1nccs1)c1ccccc1F)NCc1ccc(F)cc1	inactive
Cc1ccc(NC(=S)NCc2ccccc2)cc1C	inactive
CCN1C(=O)N(CC)C2C1N(CO)C(=O)N2CO (centres undefined)	inactive
Cc1ccc(OC(=O)c2ccncc2)c(C)c1	inactive
Cc1csc(Nc2ccc(Cl)cc2)[n+]1-c1ccc(Cl)cc1	inactive
O=C(/C=C/c1cccnc1)c1cccc(O)c1	26.7 µM (active)
OC(CNCCC1C=Nc2ccccc21)Cn1c2ccc(Cl)cc2c2cc(Cl)ccc21 (centres undefined)	35.5 µM (active)
COc1ccccc1-c1cc(C(F)(F)F)nc(S(=O)(=O)CCCC(=O)NCc2ccc(F)cc2)n1	26.7 µM (active)
O=C(NCc1ccc(S(=O)(=O)Nc2ccccc2Cl)s1)c1ccccc1	inactive
CCOc1ccccc1-c1nc(-c2ccc(C)nc2OC)no1	inactive

Structure (SMILES)	Potency
COc1ccccc1NC(=O)c1sc2nc(C)c(C(=O)Nc3ccc(C)cc3C)c(-c3cccs3)c2c1N	inactive
CC(C)C[C@H](NC(=O)c1[nH]cnc1C(=O)N[C@@H](Cc1ccccc1)C(=O)OC(C)(C)C)C(=O)OC(C)(C)C	25.1 µM (active)
COC(=O)[C@]12CCCCC=C1N(Cc1ccc(Cl)cc1Cl)C(=O)[C@H](CC(=O)NCc1ccc(OC)c(OC)c1)C2	25.1 µM (active)
COc1ccc(NC(=O)Cn2nc(C(=O)O)c3ccccc3c2=O)cc1Cl	inactive
COC(=O)c1ccccc1SCC(=O)Nc1ccc(N2CCOCC2)cc1	inactive
Cc1cc(N(CCO)CCO)ccc1C(c1ccc(N(CCO)CCO)cc1C)c1ccccc1Cl	39.8 µM (active)
O=C(CN(C(=O)c1ccccc1Cl)C1CCCCC1)Nc1ccc(Cl)c([N+](=O)[O-])c1	35.5 µM (active)
CCN(CC)CCCN(Cc1cc2cc3c(cc2nc1O)OCO3)C(S)=Nc1ccc(OC)cc1	inactive
COc1ccc(-c2cc(C(F)(F)F)nc(S(=O)(=O)CCCC(=O)Nc3cccc(O)c3)n2)cc1OC	15 µM (active)
CC(=O)NC(Cc1ccccc1C)C(=O)NC1CCN(C(=O)NCc2ccccc2)CC1 (centres undefined)	inactive
O=C(Oc1cccc2cccnc12)c1cccc(N2C(=O)C3C4CCC(C4)C3C2=O)c1 (centres undefined)	inactive
O=C(NCCO)c1cc2cc(Cl)cc(Cl)c2oc1=O	inactive
COc1ccc(-n2nc3c(N4CCCC(C(=O)NCCc5ccccc5C)C4)nnc(C)c3c2C)cc1 (centres undefined)	20 µM (active)
CN(C)c1ccc(C(C[N+](=O)[O-])c2c(N)n(C)c(=O)n(C)c2=O)c(F)c1C#N (centres undefined)	25.1 µM (active)
CC(=O)c1cccc(Nc2nc(-c3ccccc3)nc3ccccc23)c1	inactive
CCC(=O)NC1=C(Cl)C(=O)C(NC(=O)CC)=C(Cl)C1=O	5.01 µM (active)
CCOC(=O)c1cc2c(=O)n3ccccc3nc2n(CCCOC)/c1=N\C(=O)c1ccncc1	inactive
CC(C)c1ccc(C2=CC(c3ccc(C(C)C)cc3)n3nnnc3N2)cc1 (centres undefined)	inactive
Cc1cc(C)nc(NS(=O)(=O)c2ccc(N/C=C\C(=O)c3cccs3)cc2)n1	inactive
CN(C(=S)NC(=O)C12CC3CC(CC(C3)C1)C2)c1ccc(O)cc1	inactive
